Bioassay records from PubChem.
An excerpt weighted towards active compounds, which were near 1.6% of everything screened.
KCNQ2 block: inhibitors of rat KCNQ2 potassium channel; O88943; CHO-K1 KCNQ2, FluxOR thallium flux, 20 min; active compounds read low; B-score at 10 µM; actives 1.1% (n = 310,000);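 active = fluorescence ratio B-score at most minus 3 library SDs, with starting brightness B-score within 2 library SDs, cut at about -5.5 in these data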
Target sequence (O88943 whole entry, looked up): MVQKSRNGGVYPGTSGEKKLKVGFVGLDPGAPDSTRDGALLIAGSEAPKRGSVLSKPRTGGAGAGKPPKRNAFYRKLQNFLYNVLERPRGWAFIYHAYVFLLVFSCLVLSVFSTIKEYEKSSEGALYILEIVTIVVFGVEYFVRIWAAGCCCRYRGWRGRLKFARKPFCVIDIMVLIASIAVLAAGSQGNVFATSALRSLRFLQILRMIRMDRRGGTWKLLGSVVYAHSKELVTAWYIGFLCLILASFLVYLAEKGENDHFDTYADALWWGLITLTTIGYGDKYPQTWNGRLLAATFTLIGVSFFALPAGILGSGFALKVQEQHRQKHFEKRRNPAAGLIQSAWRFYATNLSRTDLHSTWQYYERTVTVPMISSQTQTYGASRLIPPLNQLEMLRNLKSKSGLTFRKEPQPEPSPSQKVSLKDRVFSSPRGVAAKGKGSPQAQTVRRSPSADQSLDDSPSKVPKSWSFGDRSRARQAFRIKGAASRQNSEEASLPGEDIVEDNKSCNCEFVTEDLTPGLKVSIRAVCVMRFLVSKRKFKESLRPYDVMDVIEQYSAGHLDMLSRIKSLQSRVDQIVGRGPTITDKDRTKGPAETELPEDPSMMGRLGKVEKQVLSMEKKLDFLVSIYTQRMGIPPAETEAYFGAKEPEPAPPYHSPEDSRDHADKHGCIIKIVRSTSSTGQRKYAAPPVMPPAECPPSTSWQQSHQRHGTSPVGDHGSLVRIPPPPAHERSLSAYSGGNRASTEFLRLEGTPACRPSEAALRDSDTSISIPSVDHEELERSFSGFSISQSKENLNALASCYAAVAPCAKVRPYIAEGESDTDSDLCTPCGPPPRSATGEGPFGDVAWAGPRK
KCNQ2 enhance: potentiators of rat KCNQ2 potassium channel; CHO-K1 KCNQ2, FluxOR thallium flux fluorescence; active compounds read high; AID 2239; B-score at 10 µM; O88943; actives 0.54% (n = 310,000);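 active = fluorescence ratio B-score at least 3 SD of library B-scores, with initial fluorescence B-score within 3 of them, cut at about 5.3 in these data; same plate scores as AID 2156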;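 also: B-score of peak minus minimum over baseline fluorescence ratio after K+ and Tl+ stimulus; positive B-score means potentiation of KCNQ2 with more thallium influx and brighter signal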
Numbers stand for hits; – = inactive; · = no result given.

SMILES	KCNQ2 block	KCNQ2 enhance
O=C(Nc1cccc(-n2cccn2)c1)C1CCCN(Cc2cc3ccccc3[nH]2)C1 (stereo not given)	-8.2	–
CCOc1ccc2[nH]c(=O)c(C(c3nnnn3Cc3ccco3)N3CCCC(C)C3)cc2c1 (stereo not given)	-6.52	–
COc1ccccc1-n1c(=S)[nH]c2c(sc(=S)n2-c2ccccc2C)c1=O	–	–
CC(C)c1ccc(NC(=O)C(c2ccccc2)N(C)C(=O)CCc2c[nH]c3ccccc23)cc1 (stereo not given)	–	·
CCc1nc2ccccc2c(C(=O)OCCN2C(=O)c3ccccc3C2=O)c1C	-9.6	–
Cc1ccc(Nc2nc(N)nc(CN3CCN(c4ccccc4)CC3)n2)cc1Cl	–	·
Cc1ccn2c(NC(=O)C(C)(C)Oc3ccc(Cl)cc3)c(-c3cccs3)nc2c1	-6.4	–
CC(Oc1ccc(Cl)cc1)c1ccnn1S(=O)(=O)c1ccc(Cl)cc1 (stereo not given)	–	·
CC(C)c1ccc(N(C(=O)CNC(=O)c2ccco2)C(C(=O)NC2CCCC2)c2cccnc2)cc1 (stereo not given)	–	·
CC(C)(C)N1CC23CCC(C[C@@H]2C1=O)O3 (stereo not given in full)	–	–
Cn1cc(Br)c(C(=O)N/N=C/c2cc3c(cc2Cl)OCO3)n1	–	·
CCCOC1CCCN(C(=O)c2cc(COc3ccc(-n4cncn4)cc3)on2)C1 (stereo not given)	–	–
CCn1c(CCNC(=O)c2ccc(C)cc2)nnc1SCc1ccc(Cl)c(Cl)c1	–	·
CSCCC(NS(=O)(=O)c1cccs1)C(=O)NCc1ccc(C)cc1 (stereo not given)	–	9.63
O=C(Nc1ccccn1)c1cc(-c2cccc(Cl)c2)nc2ccccc12	-5.6	–
OCc1ccccc1OCCOc1ccc(Cl)c2cccnc12	–	·
COc1cccc(/C=N/NC(=S)NCc2ccco2)c1OC	–	·
CCCCCC[C@@H]([C@@H](C)O)n1cnc2c(N)ncnc21	–	–
COc1cc(OC)cc(C(=O)Nc2ccc(N(C)C)c3ccccc23)c1	–	–
CN(C)c1nc(N(C)C)nc(N2CC(=O)N(c3ccccc3)C2=N)n1	–	–
Cc1ccc2c(c1)N(C(=O)CCC(=O)NCc1ccccc1)CC(C)O2 (stereo not given)	–	·
CC(=O)OC(C(=O)N1CCOCC1)c1c(F)cccc1F (stereo not given)	–	–
N/C(=N\NC(=O)c1cccs1)c1cc2cc(Cl)ccc2oc1=O	–	–
CC(C)(C)OC(=O)N1CCN(c2ccc(NC(=O)c3ccco3)cc2)CC1	–	–
COc1ccc(-c2cn[nH]c2-c2ccc(O)cc2O)cc1	–	·
SMILES	KCNQ2 block	KCNQ2 enhance
Cc1nn(C(=O)CNC(=O)c2ccccc2)c(C)c1C	–	8.9
O=C(NCCc1ccccc1)C1CC(c2ccccc2O)=NO1 (stereo not given)	–	·
COc1ccccc1N1CCN(C2CCCN(C(=O)c3ccnc4ccc(C)cc34)C2)CC1 (stereo not given)	–	·
N#Cc1ccc(CSCC(=O)NN=C2CCCC2)cc1	–	·
CCC1(c2ccccc2)NC(=S)N(c2ccc(C)cc2)N1 (stereo not given)	–	13
COc1ccc(Cc2[nH]n3c(=O)c(Cl)c(C)nc3c2-c2ccccc2)cc1	–	·
CC1(C)CC(=O)C2=C(C1)OC1=C(C(=O)CC(C)(C)C1)C2c1ccc(O)cc1O	–	·
Cn1c(-c2ccc3c(c2)OCO3)cnc1NCc1ccccc1Cl	–	–
COc1ccc(-n2c(SCC(=O)Nc3cc(C)on3)nc3c([nH]c4ccccc43)c2=O)cc1OC	–	–
COc1ccccc1NC(=O)C(CC(C)C)NC(=O)C1CCCCC1 (stereo not given)	–	·
CCc1nc(Sc2nnnn2-c2ccccc2)c2c3c(sc2n1)CCCC3	-5.9	–
COc1cccc(CN2CCN(C(=O)c3cc(-c4ccccn4)nc4ccc(Cl)cc34)CC2)c1	–	·
CCCCC(=O)NC(=S)Nc1cccc(NC(=O)c2ccccc2)c1	–	–
COc1ccc(C(=O)NN2CCOCC2)cc1	–	–
O=C(/C=C/c1cn(-c2ccccc2)nc1-c1cccnc1)N1CCCCC1	–	·
O=C(c1ccccn1)N1N=C2/C(=C/c3ccccc3)CCCC2C1c1ccccc1 (stereo not given)	–	·
CN1CCN(C(=O)c2cc(Cl)ccc2NC(=O)c2ccc(Cl)cc2Cl)CC1	–	–
COc1ccc(C(=O)CC(=O)C(=O)Nc2ccc(Cl)cc2)cc1	–	·
OC1(c2ccc(Cl)cc2)CN(c2ccccc2)C2=[N+]1CCS2 (stereo not given)	-7.15	–
CN(C)CCC(=O)C(Cc1ccccc1)c1ccccc1 (stereo not given)	–	·
O=[N+]([O-])c1cccnc1S(=O)(=O)c1ccccc1	–	·
Cc1ccccc1CN1CCC(n2nccc2NC(=O)CCOc2ccccc2)CC1	–	–
O=[N+]([O-])c1cc(S(=O)(=O)NCCN2CCOCC2)ccc1Cl	–	·
COC(=O)CCN(c1ccccc1)S(=O)(=O)c1cc(-c2cc(C)no2)ccc1OC	–	–
CC1=NN(C(=O)c2cccnc2)C(O)(C(F)(F)F)C1 (stereo not given)	–	11.1
SMILES	KCNQ2 block	KCNQ2 enhance
Cc1ccc(Cl)cc1N1CCN(C(=O)c2ccc(CN3CCOCC3)cc2)CC1	–	–
CCCC1c2ccc(C)n2CCN1C(=O)Nc1ccccc1Cl (stereo not given)	-7.2	–
Cc1ccc2nc(CCc3nc4ccc(C)cc4[nH]3)[nH]c2c1	–	·
COC(=O)CN1C(=O)[C@H]2[C@@H](/C=C/c3ccccc3)N3C(=O)CN(Cc4ccccc4)C(=O)[C@@]3(C)[C@H]2C1=O	–	·
O=C1CCCC(O)=C1C(C#Cc1ccccc1)C1=C(O)CCCC1=O	-6.46	–
O=C(O)c1ccc(S(=O)(=O)NC2CCCCCC2)cc1	–	·
CC(CC(F)(F)F)N1CCC(n2nccc2NC(=O)CCOc2ccccc2)CC1 (stereo not given)	–	–
O=c1c(Cc2c(F)cccc2Cl)c(O)ccn1C1CCCCCC1	-7.8	–
O=C(Cn1cnc2ccccc2c1=O)c1ccc(Cl)cc1	–	–
COC(=O)c1cn(NC(=O)Cc2cccc(OC)c2)c(=O)c2ccccc12	–	7.2
CCc1ccccc1Nc1cc(C(=O)NCc2ccccn2)c2ccccc2n1	-5.9	–
CC1CCCC(C)N1C(=O)CSCc1ccc(Cl)cc1 (stereo not given)	-6.3	–
O=C(NCCCc1nc2ccccc2[nH]1)c1ccc(F)cc1	–	7.3
O=C1c2ccccc2C(=O)N1CCC(c1ccc(F)cc1)c1ccco1 (stereo not given)	–	·
Cc1ccccc1C(=O)Nc1cc(NC(=O)c2ccccc2C)cc(C(=O)O)c1	–	·
CC1C(=O)C(C)C(c2ccc(Br)cc2)NC1c1ccc(Br)cc1 (stereo not given)	-6.3	–
O=C(Nc1ccc(Cl)c(C(=O)N2CCOCC2)c1)c1ccccc1	–	·
CCn1c(CC(=O)Nc2cccc(Cl)c2Cl)nnc1SCCOc1ccc(OC)cc1	-6.1	–
CC(=O)Nc1cc(C(F)(F)F)ccc1N1CCOCC1	–	–
OCCC1CN(CC2CCCCC2)CCN1CC1CCCCC1 (stereo not given)	–	6.77
COc1ccccc1NC(=O)N(Cc1ccco1)Cc1cc2cc(C)cc(C)c2[nH]c1=O	-6	–
CCCOc1ccc(CN(CCC#N)C(=S)NC(=O)c2ccccc2)cc1	–	7.12
CCN(Cc1ccccc1)S(=O)(=O)c1ccc2c(c1)NC(=O)CC(=O)N2	–	·
